Data on 62 molecules can be found in PubChem BioAssay AID1631 (National Center for Advancing Translational Sciences (NCATS), 2009).

About 890 (0.34%) of roughly 260,000 compounds were called active. About 1% were inconclusive and are not listed. Calls follow the shape of the dose curve; as a rule, active = well fitted activation curve with a large enough effect; inconclusive = small, poorly fitted or top-dose-only effect; inactive = no such curve, though single readings can be large or run the other way. Many of the other results were omitted from the sample, so actives are more common in it than they were.
% is scaled to controls: 0 for no effect and ±100 for the full control effect; potency is read from the fitted curve at half-maximal effect.

Chain of Pyruvate kinase PKM (Homo sapiens) (P14618 whole entry, looked up, canonical isoform): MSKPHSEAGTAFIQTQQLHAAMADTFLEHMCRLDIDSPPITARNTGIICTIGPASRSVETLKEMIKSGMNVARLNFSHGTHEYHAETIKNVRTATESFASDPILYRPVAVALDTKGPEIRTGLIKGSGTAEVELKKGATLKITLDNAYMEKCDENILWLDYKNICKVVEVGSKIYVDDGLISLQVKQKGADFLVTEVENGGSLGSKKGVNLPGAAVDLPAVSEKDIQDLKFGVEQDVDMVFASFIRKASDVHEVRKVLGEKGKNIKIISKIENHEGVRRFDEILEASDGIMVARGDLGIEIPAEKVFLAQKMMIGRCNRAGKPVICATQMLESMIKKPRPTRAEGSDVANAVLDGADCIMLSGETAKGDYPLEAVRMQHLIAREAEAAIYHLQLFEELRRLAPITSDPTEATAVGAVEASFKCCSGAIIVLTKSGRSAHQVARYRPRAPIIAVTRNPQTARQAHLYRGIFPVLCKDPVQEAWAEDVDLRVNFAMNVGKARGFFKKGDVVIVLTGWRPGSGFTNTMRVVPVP

In the test the target is Pyruvate kinase PKM (Homo sapiens) (UniProt P14618). Description: qHTS Assay for Activators of Human Muscle isoform 2 Pyruvate Kinase. Also: nearly all actives have a fitted effect of over 55% in size. The conditions noted are these: purified PKM2, Kinase-Glo ATP luminescence; Potency: activation; series mostly up to 57.5 µM; activation: at the top concentration. The source says:
NIH Chemical Genomics Center [NCGC] Matthew G. Vander Heiden, M.D., Ph.D. [Harvard Medical School, 77 Avenue Louis Pasteur, Boston, MA 02115] MLPCN Grant: 1 R03 MH085679-01 NCGC Assay Overview: Human pyruvate kinase muscle 2 (hPK-M2) enzyme was supplied as a highly purified (>95% pure) preparation from Harvard Medical School and assayed for its ability to generate ATP from ADP using phosphoenolpyruvate (PEP) as a substrate. ATP generation was detected in a coupled reaction by luciferase-mediated luminescence, an ATP-dependent process. […] The enzyme was assayed at an intermediate level of activity to screen for both inhibitors and activators.
NCGC Assay Protocol Summary: Three uL of substrate mix (at r.t.) in assay buffer (50 mM Imidazole pH7.2, 50 mM KCl, 7 mM MgCl2, 0.01% Tween 20, 0.05% BSA) was dispensed into white solid bottom 1,536 well microtiter plates so that the final concentrations of substrates in the assay were 0.1 mM ADP and 0.5 mM PEP. 23 nL of compound were delivered by a pin tool and 1 uL of enzyme mix in assay buffer (4 degree Celsius) was added. Plates were incubated at room temperature for 1 hour. Two uL of detection mix (Kinase-Glo, Promega; at 4 degree Celsius protected from light) was added and luminescence read by a ViewLux (Perkin Elmer) at 5 second exposure/plate. Data were normalized to the uninhibited and AC100 inhibition (no enzyme). To monitor activation, the first column contained a titration of the activator, NCGC00031955-01 (16-point 1:2 dilutions in duplicate starting at 57 uM) and the first 16 rows of column 4 contained 57 uM of NCGC00031955-01.
A general note: qHTS replaces the single test concentration by a dilution series.
`Cc1cc(C)c(SCCc2ccncc2)c(C)c1`: the “activation” value is 0% (inactive).
The same measure, in the same setting: then `CC/C=C/C(=O)N1CC2(CC(c3cccc(NC(=O)CC)c3)=NO2)C[C@H]1C(N)=O` (some centres not stated), with 26.5% (inactive); and `CCCCC(C(=O)NC(C)(C)C)N(Cc1ccccc1)C(=O)c1snc(C(N)=O)c1N` (configuration not stated), with -16.3% (inactive).
Regarding `CS(=O)(=O)Nc1ccc(C2=NN(S(C)(=O)=O)C(c3cccs3)C2)cc1` (configuration not stated), the “activation” value was 20% (inactive).
On the same count and under the same terms, with `COc1ccccc1N1CCN(C(=O)CCS(=O)(=O)c2ccc3c(c2)NC(=O)C(C)S3)CC1` (configuration not stated) the figure was -0.108% (inactive).
Consider `CCCNC(=O)c1ccc(N2CCC3(CC2)CC(c2ccc(Cl)cc2)=NO3)c([N+](=O)[O-])c1`, for which the “activation” value is -7.26% (inactive).
The same measure, in the same setting: with `CC/C(O)=N\S(=O)(=O)c1ccc(N=NN(C)C)cc1` the figure was 8.76% (inactive); with `CCOC(=O)c1csc(CCNC(=O)c2oc3c(Cl)cc(C)cc3c2C)n1`, 0.455% (inactive).
On to `COc1ccc(OCc2cc(C(=O)N3CCCC3)no2)c2ccccc12`, for which the “activation” value was -0.176% (inactive).
In the case of `CCC(C)(C)NC(=O)C(c1ccc(O)cc1)N(Cc1ccco1)C(=O)CCC(=O)Nc1ccccn1` (configuration not stated), the “activation” value is -2.21% (inactive).
Turning to `CCCC(C(=O)NC1CCCC1)N(C(=O)Cn1nnc(-c2ccc(C)o2)n1)c1cccc(O)c1` (configuration not stated), the “activation” value was 2.14% (inactive).
Still for that read-out and setting: with `COc1ccc(-c2nn(-c3ccccc3)cc2/C=C2/SC(=S)N(CCCC(=O)O)C2=O)c(C)c1` the figure was -3.19% [at 11.5 µM, 0% is enzyme alone, no compound] (inactive).
Still for that read-out and setting: then `CC[C@]1(c2ccccc2OC)C(=O)N(C(=O)OC)N1C(=O)OC`, with 3.59% (inactive).
Same read-out and setting: with `CCN(CC)CCn1c(N)c(S(=O)(=O)c2ccccc2)c2nc3ccccc3nc21` the figure was 13% (inactive); with `COc1ccc(CN2CCCC(N3CCc4ccccc4C3)C2)c(O)c1` (configuration not stated), 4.2% (inactive); with `Cc1ccc(S(=O)(=O)NC2CCCCCC2)cc1C(N)=O`, 6.43% (inactive).
`Cc1cccc(-n2ncc(Cl)c(Cl)c2=O)c1`: the “activation” value is -5.55% (inactive).
Still for that read-out and setting: then `O=C(NCC(=O)N1CCN(c2ncc(C(F)(F)F)cc2Cl)CC1)c1ccc(Br)o1`, with -0.619% (inactive); and `CCC(C)C(=O)Nc1ccccc1N1CCN(c2ccc(F)cc2)CC1` (configuration not stated), with -0.773% (inactive); and `Cc1cc(S(=O)(=O)NCc2ccccn2)c(Cl)cc1Cl`, with -2.1% [at 11.5 µM, 0% is enzyme alone, no compound] (inactive).
Regarding `COc1ccc(C2CC(c3ccccc3)=NN2C(=O)c2ccc(Cl)c([N+](=O)[O-])c2)cc1` (configuration not stated), the “activation” value was -2.93% (inactive).
On the same count and under the same terms, then `COc1ccc(CCn2c(=N)c(C(=O)NCc3ccco3)cc3c(=O)n4cccc(C)c4nc32)cc1`, with 4.82% (inactive).
Consider `O=C(Nc1nnc(C2=COCCO2)o1)c1ccc([N+](=O)[O-])s1`, for which the “activation” value is -0.93% (inactive).
On the same count and under the same terms, then `CCOC(=O)c1cc(C(=O)Nc2ccc(S(=O)(=O)Nc3ccc(OC)cc3)cc2)nn1C`, with -2.09% (inactive).
The same measure, in the same setting: with `Cn1c(SCC(=O)N2CCCCC2)nc2c(c1=O)SCC2` the figure was -0.468% (inactive); with `COCc1cc(=O)n2[nH]c(C)c(-c3ccccc3)c2n1`, -8.06% [at 11.5 µM, 0% is enzyme alone, no compound] (inactive); with `Cc1cccc(NC(=S)NCCc2ccc(Cl)cc2)c1C`, 0.631% (inactive).
Same read-out and setting: with `C/C(=N\N(C)C)c1ccc(OCCOc2ccc([N+](=O)[O-])cc2)cc1` the figure was 0.783% (inactive).
On to `O=C(Cc1ccc(Cl)c(Cl)c1)Nc1ccc(SC(F)F)cc1`, for which the “activation” value is 2.17% (inactive).
In the case of `Cc1ccc(C)c(S(=O)(=O)Nc2cccc(-n3cnnn3)c2)c1`, the Potency was 14.1 µM (active).
For `CC(=O)N1CCc2c(sc(NC(=O)CCS(=O)(=O)c3ccccc3)c2C#N)C1`, the “activation” value was -1.62% (inactive).
Still for that read-out and setting: with `CCOC(=O)C1(Cc2ccccc2C)CCCN(C(=O)c2ccc(COC)o2)C1` (configuration not stated) the figure was 1.56% (inactive); with `O=C(CC1C(=O)NCCN1C(=O)c1ccc([N+](=O)[O-])cc1)Nc1cccc(Cl)c1` (configuration not stated), 4.48% (inactive).
As to `CCOc1cc(-c2cc(-c3ccc(NC(C)=O)cc3)nc(N)c2C#N)ccc1O`, the “activation” value was -4.71% (inactive).
Consider `COC(=O)c1ccc(COc2ccc(/C=C/C(=O)c3ccc(OC)c(CSCC(=O)O)c3)cc2OC)cc1`, for which the “activation” value is 2.32% (inactive).
For `C/C=C\C=C\C(=O)N1CC2(CC(c3cccc(NC(=O)/C(C)=C\C)c3)=NO2)C[C@H]1C(N)=O` (some centres not stated), the Potency is 3.55 µM (active).
Regarding `O=C(Nc1nc2ccc([N+](=O)[O-])cc2s1)c1ccc(S(=O)(=O)N2CCCc3ccccc32)cc1`, the “activation” value was 1.34% (inactive).
As for `COc1cc(/C=N\Nc2nc(-c3cccs3)c(NC(C)=O)s2)ccc1O`, the Potency was 11.2 µM (active).
Consider `CCS(=O)(=O)Nc1ccc(C2=NN(C(C)=O)C(c3cccs3)C2)cc1` (configuration not stated), for which the Potency is 4.47 µM (active).
Take `C=CCn1c(SCc2csc(C)n2)nc2scc(-c3ccc(C)o3)c2c1=O`: the Potency is 10 µM (active).
Consider `CC(=O)c1cc(C#N)c(SCC(=O)Nc2nccs2)nc1C`, for which the Potency is 1 µM (active).
Consider `CC(C)NS(=O)(=O)c1ccc(OCC(=O)NC2CCCCCC2)cc1`, for which the “activation” value is 0.476% (inactive).
`Cc1nc(SCC(=O)N2CC(=O)Nc3ccccc32)c2c(C)c(C)sc2n1`: the Potency is 12.6 µM (active).
As for `O=C(N/N=C/c1cccc(OCc2ccccc2)c1)c1ccc(Br)o1`, the “activation” value was 0.996% (inactive).
Take `CCOC(=O)c1ccc(NC(=O)Cc2cccs2)cc1`: the “activation” value is -1.74% (inactive).
With `FC(F)(F)c1cccc(Nc2ncnc3ccccc23)c1`, the “activation” value was 2.31% (inactive).
For the molecule `CNC(=O)COc1ccc(S(=O)(=O)Nc2ccccc2)cc1`, the Potency is 10 µM (active).
Turning to `COc1ccc(NC(=O)CSc2nc3ccccc3c(=O)n2C)cc1`, the “activation” value is 1.41% (inactive).
Take `O=C(O)c1cccc2c1C(=O)N(C1CCCC1)C2`: the “activation” value is 0.131% (inactive).
Still for that read-out and setting: with `CCN(C(=O)C1CCCN(c2nc(-c3ccc(OC)cc3)no2)C1)c1ccc(OC)cc1` (configuration not stated) the figure was -0.765% (inactive).
On the same count and under the same terms, then `O=C(Nc1ccc(N2CCOCC2)c(Cl)c1)c1ccc(S(=O)(=O)N2CCOCC2)cc1`, with 0.221% (inactive); and `CC(CN1CCOCC1)OC(=O)c1ccc(C(C)(C)C)cc1` (configuration not stated), with 7.62% (inactive).
Take `O=c1c2ccccc2nnn1CSc1nnnn1-c1ccccc1`: the Potency was 28.2 µM (active).
For the molecule `COc1cc(/C=N/Nc2nc3ccccc3s2)ccc1O`, the “activation” value was 8.69% (inactive).
On the same count and under the same terms, then `Nc1nnc(SCn2nnc3ccccc3c2=O)s1`, with 1.7% (inactive).
Regarding `O=[N+]([O-])c1ccc2c(c1)Nc1nc3ccccc3nc1N2`, the “activation” value is -7.96% (inactive).
As to `O=C(CNc1cccc(S(=O)(=O)N2CCCCC2)c1)Nc1ccccc1F`, the “activation” value was -1.95% (inactive).
Turning to `S=C(Nc1ccc(Br)cc1)NC1CCN(Cc2ccccc2)CC1`, the “activation” value is -1.18% (inactive).
Consider `Cc1c(C=O)c2ccccc2n1CCOc1ccccc1`, for which the “activation” value is 2.35% (inactive).
The same measure, in the same setting: with `CCCn1c(C2CCCN2c2nc(-c3ccc(C)cc3)cs2)nc2cc(Cl)c(N3CCCCC3)cc21` (configuration not stated) the figure was 1.71% (inactive); with `COc1ccc(CCNS(=O)(=O)c2cc3c(cc2C)NC(=O)CO3)cc1OC`, -0.455% (inactive).
In the case of `O=c1cc(CO)oc(C(Nc2cccc(C(F)(F)F)c2)c2ccccn2)c1O` (configuration not stated), the Potency was 25.1 µM (active).
